Source: PubChem BioAssay (Tox21)
Results filed as inconclusive are left out. A number with no mark means an inactive call. Activity calls are given as the source filed them. Calls come from the whole dose curve; as a rule, active = well fitted activation curve with a large enough effect in the repeat runs; inconclusive = weak or mixed curves; inactive = flat fitted curve, though single readings scatter.

Assay: A CellTox Green Cytotoxicity Assay to monitor cytotoxicity in HepG2 cells - 32 hour (AID 1224883); note: nearly all actives have a fitted effect of over 50% in size
Conditions: CellTox Green fluorescence; series mostly up to 76.8 µM; cytotoxicity increase: at the top concentration
Source text: National Center for Advancing Translational Sciences [NCATS]
NIH Chemical Genomics Center [NCGC]
U.S. Environmental Protection Agency [EPA]
National Institutes of Environmental Health Sciences [NIEHS]
National Toxicology Program [NTP]
Cell-based models are critical for drug discovery. Determining the natural cytotoxic effects resulting from test compounds is an essential research activity. A CellTox Green Cytotoxicity Assay to monitor cytotoxicity in real time of continues cell culture during 40 hours of the compound treatment was used to screen Tox21 10K library compounds in HepG2 cells. CellTox Green Cytotoxicity Assay is a nonlytic, homogeneous, biofluorescent method to measure cytotoxicity in cell culture after experimental manipulation. The assay system uses a proprietary asymmetric cyanine dye that is excluded from viable cells but preferentially stains the dead cell's DNA. […] Viable cells produce no appreciable increases in fluorescence. Therefore, the fluorescence signal produced by the binding interaction with dead cell DNA is proportional to cytotoxicity.
The mixture of HepG2 cell suspension and reagents were dispensed at 600cells/6 ul/well in 1536-well tissue culture treated black solid bottom plates using a Multidrop dispenser. After the assay plates were incubated at a 37 C/5% CO2 incubator for 5 hours, 23 nL of compounds dissolved in DMSO, positive and negative controls was transferred to the assay plate by a pintool work station. The plates were incubated at 37 C for 40 hours. The fluorescence intensity were measured at 0h, 8h, 16h, 24h, 32h and 40h time points using ViewLux plate reader during compound treatment.
% is set by controls: 0 for no effect and ±100 for the full control effect; potency is the fitted concentration of half-maximal effect.

Structure (SMILES)	cytotoxicity increase	Potency
N#CSCC(=O)O	0.205% [at 35.3 µM]	–
O=C1CCC(C2CCCCC2)CC1	–	38.9 µM (active)
CCOC(=O)CS	-13.9%	–
CCOC(=O)NCCC[Si](OCC)(OCC)OCC	5.01%	–
O=C1CCCCC1C1CCCCC1 (stereo not given)	-2.85%	–
N#Cc1ccc(C(c2ccc(C#N)cc2)n2cncn2)cc1	-4.32% [at 35.3 µM]	–
C=CCCC=C	-10.5%	–
CCCNC(C)(C)COC(=O)c1ccccc1	-8.19% [at 35.3 µM]	–
CCN(CC)C(=O)N(CC)CC	10.2%	–
O=CCCc1ccccc1	-7.13%	–
CCOc1ccc2nc(N)sc2c1	0.0744%	–
OCCN(CCO)c1ccccc1	-1.38%	–
O=C(O[C@@H](C(=O)O)[C@@H](OC(=O)c1ccccc1)C(=O)O)c1ccccc1	3.58%	–
CCN(O)CC	2.99%	–
COc1nc(C)nc(NC(=O)NS(=O)(=O)c2ccccc2OCCCl)n1	-0.834%	–
CC(=O)O[C@H]1CC[C@@]2(C)C(=CC[C@@H]3[C@@H]2CC[C@]2(C)C(C(C)=O)=CC[C@@H]32)C1	0.766% [at 35.3 µM]	–
C=CCc1cc(OC)c(O)c(C(=O)NCCO)c1	-14.5% [at 35.3 µM]	–
Cc1ccccc1C(=O)Nc1ccc(C(=O)N2CCCC(O)c3cc(Cl)ccc32)c(C)c1 (stereo not given)	2.38% [at 35.3 µM]	–
CN1CCN(N)CC1	6.71% [at 35.3 µM]	–
CC(C)c1ccccc1	-4.64%	–

Structure (SMILES)	cytotoxicity increase	Potency
CC(C)NCC(O)COc1ccc(CCOCC2CC2)cc1 (stereo not given)	15.5% [at 35.3 µM]	–
Cc1c(-c2ccccc2)oc2c(C(=O)OCCN3CCCCC3)cccc2c1=O	10.4% [at 35.3 µM]	–
C[C@@H]1CN(c2c(F)c(F)c3c(=O)c(C(=O)O)cn(C4CC4)c3c2F)C[C@H](C)N1	-14.8% [at 15.8 µM]	–
O=C(CC(=O)C(F)(F)F)c1ccccc1	-9.38%	–
CCCCCCCCCC/C=C/C#N	0.273%	–
CCc1cc(Cl)c(OC)c(C(=O)NC[C@@H]2CCCN2CC)c1O	19.2% [at 35.3 µM]	–
CCNCCO	1.47%	–
CCC(=O)O[C@]1(C(=O)SCF)[C@H](C)C[C@H]2[C@@H]3C[C@H](F)C4=CC(=O)C=C[C@]4(C)[C@@]3(F)[C@@H](O)C[C@@]21C	1.2% [at 35.3 µM]	–
CCCCC(=O)O[C@]1(C(=O)CO)[C@H](C)C[C@H]2[C@@H]3CCC4=CC(=O)C=C[C@]4(C)[C@@]3(F)[C@@H](O)C[C@@]21C	0.669% [at 35.3 µM]	–
CN1CCN(C2=Nc3cc(F)ccc3Cc3ccccc32)CC1	-0.0145% [at 35.3 µM]	–
C[C@@H]1CN(c2c(F)c(N)c3c(=O)c(C(=O)O)cn(C4CC4)c3c2F)C[C@H](C)N1	-7.06% [at 15.8 µM]	–
CCCCc1ccc2nc(NC(=O)OC)[nH]c2c1	12.8% [at 35.3 µM]	–
CC1=CC(=O)CC(C)(C)C1=O	8.78%	–
CCCCC(CC)COC(=O)COc1cc(Cl)c(Cl)cc1Cl (stereo not given)	-3.41%	–
COc1cc(N)c(Cl)cc1C(=O)NC1CCN(Cc2ccccc2)CC1	8.36% [at 35.3 µM]	–
CC(C)(CO)[C@@H](O)C(=O)NCCC(=O)O	-0.823%	–
CC(C)Nc1nc(N)nc(Cl)n1	-5.75%	–
CC1(C)O[C@@H]2C[C@H]3[C@@H]4CCC5=CC(=O)CC[C@]5(C)[C@@]4(F)[C@@H](O)C[C@]3(C)[C@]2(C(=O)CCl)O1	-9.72% [at 35.3 µM]	–
OCc1c2ccccc2cc2ccccc12	-0.747%	–
CC1CN(c2ccccc2)NC1=O (stereo not given)	-0.162%	–
